Among the data in PubChem BioAssay (NCI) are growth values, retold here.

Holding throughout (assay): NCI-60 one-dose screen, 48 h (100 = growth as untreated, 0 = no growth, -100 = all killed)
One assay relates to HCT-15 colon. As to conditions: 10 µM unless noted.
The subject of another assay is HT29 colon. The conditions noted are these: 10 µM unless noted.
In the next assay the test system is SNB-75 CNS. The conditions noted are these: 10 µM unless noted.
The next assay has as its system U251 CNS. As to conditions: 10 µM unless noted.
The next assay relates to PC-3 prostate. As to conditions: 10 µM unless noted.
For the next assay, the system named is SK-MEL-5 melanoma. The conditions noted are these: 10 µM unless noted.
Another assay concerns UACC-62 melanoma. The conditions noted are these: 10 µM unless noted.
In the next assay the test system is LOX IMVI melanoma. The conditions noted are these: 10 µM unless noted.
In a further assay the test system is SK-MEL-28 melanoma. As to conditions: 10 µM unless noted.
Another assay deals with SK-MEL-2 melanoma. As to conditions: 10 µM unless noted.
For another assay, the system named is EKVX NSCLC. As to conditions: 10 µM unless noted.
A further assay concerns SN12C renal. As to conditions: 10 µM unless noted.
For another assay, the system named is UO-31 renal. As to conditions: 10 µM unless noted.
In the next assay the test system is TK-10 renal. The conditions noted are these: 10 µM unless noted.
The next assay deals with ACHN renal. The conditions noted are these: 10 µM unless noted.
Another assay has as its system CAKI-1 renal. The conditions noted are these: 10 µM unless noted.
In another assay the test system is A498 renal. As to conditions: 10 µM.
Another assay deals with HL-60(TB) leukemia. The conditions noted are these: 10 µM unless noted.
The subject of another assay is CCRF-CEM leukemia. As to conditions: 10 µM unless noted.
For another assay, the system named is SNB-19 CNS. The conditions noted are these: 10 µM unless noted.

SMILES strings stand for the structures. Compounds without any hit were thinned out: in the full panel of roughly 83,000, 20% have a hit.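 96-well plates, one dose, 48 hours. Percent growth reported; active if below 10.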 Unmarked numbers belong to inactive results. Activity calls are given as the source filed them.

For the compound `C[N+]12CN3CN(CN(C3)C1)C2`, the growth was 110% in the assay with HCT-15 colon; 99.3% with HT29 colon; 46.8% in the assay with SNB-75 CNS; 100% with U251 CNS; 81.3% in the assay with PC-3 prostate; 112% in the assay with SK-MEL-5 melanoma. The growth was 104% with UACC-62 melanoma; 99.7% in the assay on LOX IMVI melanoma; 106% with SK-MEL-28 melanoma; 96.2% in the assay with SK-MEL-2 melanoma; 96.4% in the assay with EKVX NSCLC; 112% in the assay on SN12C renal. For the same compound, the growth in the assay on UO-31 renal was 95.5%; in the assay on TK-10 renal, 128%; in the assay with ACHN renal it was 108%; with CAKI-1 renal, 83.6%; with A498 renal, 109%; in the assay on HL-60(TB) leukemia, 142%. Moreover, in the assay with CCRF-CEM leukemia, the growth was 73.8%.
Take `O=C1C=C(N2C3C4CCC(C4)C32)C(=O)C=C1c1ccccc1` (stereo not given): the growth is 82.7% in the assay on HCT-15 colon; 108% in the assay on HT29 colon; 65.4% in the assay on SNB-75 CNS; 91.4% in the assay on SNB-19 CNS; 81.7% in the assay on PC-3 prostate; 95.9% in the assay on SK-MEL-5 melanoma. For the same compound, the growth in the assay on UACC-62 melanoma was 80.6%; in the assay with LOX IMVI melanoma, 89.9%; in the assay on SK-MEL-28 melanoma it was 91.7%; with SK-MEL-2 melanoma, 87.8%; in the assay with SN12C renal, 93.8%; with UO-31 renal, 90.8%. The growth in the assay with TK-10 renal is 142%; in the assay on ACHN renal it was 73.4%; with CAKI-1 renal, 58%; in the assay on A498 renal, 49.3%; in the assay with HL-60(TB) leukemia, 44.8%; in the assay with CCRF-CEM leukemia it was 0.362% (active).
As to `CC(=O)c1ccc(C(=O)NCC2CCC3(CC2)OOC2(CCCCC2)OO3)cc1`, the growth in the assay with HCT-15 colon was 82.5%; in the assay on HT29 colon, 83.4%; in the assay on SNB-75 CNS, 99.8%; in the assay on SNB-19 CNS, 96.9%; in the assay on U251 CNS it was 64.4%; with UACC-62 melanoma, 80.9%. Moreover, the growth in the assay on LOX IMVI melanoma was 35.3%; with SK-MEL-28 melanoma it was 95.5%; in the assay with SK-MEL-2 melanoma it was 76.7%; in the assay on EKVX NSCLC it was -1.77% (active); in the assay on SN12C renal, 78%; in the assay with UO-31 renal, -78.4% (active). The growth in the assay with TK-10 renal is 86.3%; with ACHN renal, 64.6%; with CAKI-1 renal, -29.9% (active); in the assay with A498 renal, 89.2%; with HL-60(TB) leukemia, 19.6%; in the assay on CCRF-CEM leukemia, 31.9%.
Consider `CCCCCCCC(=O)OCC(=O)[C@]1(O)Cc2c(O)c3c(c(O)c2[C@@H](OC2CC(N)C(O)C(C)O2)C1)C(=O)c1c(OC)cccc1C3=O` (stereo not given in full), for which the growth was -61.5% (active) with HCT-15 colon; -63.5% (active) in the assay on HT29 colon; -79.5% (active) with SNB-75 CNS; -46.5% (active) in the assay on U251 CNS; -100% (active) in the assay on PC-3 prostate; -91.2% (active) in the assay on SK-MEL-5 melanoma. Moreover, the growth in the assay on UACC-62 melanoma is -75.4% (active); in the assay with LOX IMVI melanoma it was -4.4% (active); in the assay on SK-MEL-28 melanoma, -84% (active); in the assay on SK-MEL-2 melanoma, -48.3% (active); with EKVX NSCLC, -57.9% (active); with SN12C renal, -69.4% (active). Also, the growth in the assay on UO-31 renal was -83.2% (active); in the assay on TK-10 renal it was -44.5% (active); in the assay on ACHN renal, -82.9% (active); in the assay on CAKI-1 renal it was -47.9% (active); in the assay with A498 renal, -87.6% (active); in the assay on HL-60(TB) leukemia, -92.4% (active). Further, the growth in the assay with CCRF-CEM leukemia was -90.3% (active).
Turning to `C[C@]12CC[C@H]3[C@@H](CC4SC(N)=NC45C/C(=N/NC(N)=O)CC[C@]35C)[C@@H]1CCC2=O` (stereo not given in full), the growth is -47.8% (active) in the assay on HCT-15 colon; 13.2% with HT29 colon; 99% in the assay with SNB-75 CNS; -9.98% (active) in the assay with SNB-19 CNS; -69.9% (active) in the assay with U251 CNS; 20.6% with SK-MEL-5 melanoma. The growth is 38.9% in the assay with UACC-62 melanoma; -67.6% (active) with LOX IMVI melanoma; 13% in the assay on SK-MEL-28 melanoma; -4.54% (active) in the assay on EKVX NSCLC; 18.1% in the assay with SN12C renal; 85.8% in the assay with UO-31 renal. For the same compound, the growth in the assay with TK-10 renal is 49.2%; in the assay with ACHN renal, 32.4%; in the assay on CAKI-1 renal, 63%; in the assay with A498 renal, 91.6%; in the assay with HL-60(TB) leukemia it was 42.8%; in the assay with CCRF-CEM leukemia, -5.86% (active).
For `CC(=O)/C=C/c1ccc2c(c1)OCO2`, the growth in the assay on HCT-15 colon was 99.7%; in the assay with HT29 colon, 106%; in the assay with SNB-75 CNS it was 79.2%; in the assay on SNB-19 CNS it was 84.6%; in the assay with PC-3 prostate, 95.8%; in the assay on SK-MEL-5 melanoma, 100%. For the same compound, the growth was 90.2% in the assay on UACC-62 melanoma; 109% with LOX IMVI melanoma; 107% in the assay with SK-MEL-28 melanoma; 107% in the assay with SK-MEL-2 melanoma; 98.1% in the assay with SN12C renal; 100% with UO-31 renal. Besides, the growth with TK-10 renal is 99.7%; in the assay on ACHN renal, 97.5%; with CAKI-1 renal, 91.5%; in the assay on A498 renal, 118%; in the assay on HL-60(TB) leukemia, 104%; in the assay with CCRF-CEM leukemia, 94.1%.
Regarding `CN1CC(=O)N(O)C1(C)c1cccnc1` (stereo not given), the growth was 96.9% in the assay on HCT-15 colon; 97.8% with HT29 colon; 88.5% in the assay with SNB-75 CNS; 105% in the assay with SNB-19 CNS; 102% in the assay with U251 CNS; 101% with SK-MEL-5 melanoma. The growth in the assay on UACC-62 melanoma is 104%; in the assay on LOX IMVI melanoma, 97.3%; in the assay with SK-MEL-28 melanoma, 103%; in the assay with SK-MEL-2 melanoma, 94.6%; in the assay with SN12C renal, 101%; with UO-31 renal, 87.5%. In addition, the growth with TK-10 renal is 97.7%; in the assay on CAKI-1 renal it was 95.2%; in the assay with A498 renal, 97.2%; in the assay with HL-60(TB) leukemia, 92.2%; with CCRF-CEM leukemia, 106%.
`CC[C@H](C)[C@H](NC(=O)NC(C)(C)C)C(=O)N(C)[C@H](C[C@@H](OC(C)=O)c1nc(C(=O)N[C@@H](Cc2ccccc2)C[C@H](C)C(=O)OC)cs1)C(C)C`: the growth in the assay with HCT-15 colon is 9.49% (active); in the assay on HT29 colon it was 5.85% (active); in the assay with SNB-75 CNS it was 34.1%; in the assay with SNB-19 CNS it was 47.6%; with U251 CNS, 11.5%; with SK-MEL-5 melanoma, -44.4% (active). Besides, the growth in the assay with LOX IMVI melanoma is 16%; in the assay on SK-MEL-28 melanoma it was 53.2%; in the assay on SK-MEL-2 melanoma, 47.3%; with EKVX NSCLC, 29.4%; in the assay with SN12C renal, 12.1%; in the assay with UO-31 renal, 45.4%. The growth was 49.5% in the assay with TK-10 renal; 22.7% with ACHN renal; 22.2% in the assay with CAKI-1 renal; -10% (active) with A498 renal; -14.6% (active) with HL-60(TB) leukemia; 10.7% with CCRF-CEM leukemia.
